CYP2C9 act – human CYP2C9 activators, primary screen, biochemical, luminescence | Cytochrome P450 2C9 (Homo sapiens), P11712 | recombinant CYP2C9, luciferin-H conversion; stronger effect = higher value; factor 1 = untreated enzyme, 0 = blocked | activation factor at 5 µM | 96,000 tested, 1.4% active | AID 1024, 2008;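 active = activation factor of 2 or more for CYP2C9 at a 5 µM dose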;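 also: 0 = sulfaphenazole-blocked wells and 1 = vehicle-only wells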
CYP2C19 inhib – blockers of cytochrome P450 2C19 activity – biochemical, luminescence, ADME assay, primary screen; P33261; CYP2C19 Supersomes, luciferin-H EGE luminescence, 30 min; inhibition, % at 5 µM; 96,000 tested, 21% active; AID 778, 2007;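 active = CYP2C19 inhibition above a set limit at 5 µM in the primary screen, cut at about 50% in these data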;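 also: plate controls were negative control wells for no effect and 2.5 mM tranylcypromine positive control for full effect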
CYP2C19 act – human CYP2C19 activators, primary screen, biochemical, luminescence; Cytochrome P450 2C19 (Homo sapiens), P33261; recombinant CYP2C19, luciferin-H EGE luminescence; stronger effect = higher value; 0 = fully inhibited enzyme, 1 = untreated enzyme; activation factor at 5 µM; 96,000 tested, under 10 active;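 active = activation factor of at least 2 at 5 µM in the primary screen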;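 also: 0 = wells with 2.5 mM tranylcypromine and 1 = vehicle-only wells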
sEH act – soluble epoxide hydrolase activators, primary screen, biochemical, human sEH; purified human sEH enzymatic activity, activator screen; 91,000 tested, 0.04% active; activation, % at 2 µM; AID 717, 2007; Bifunctional epoxide hydrolase 2 (Homo sapiens), P34913; in the data active = activation above about 37%
Target sequence (P34913 whole entry, looked up): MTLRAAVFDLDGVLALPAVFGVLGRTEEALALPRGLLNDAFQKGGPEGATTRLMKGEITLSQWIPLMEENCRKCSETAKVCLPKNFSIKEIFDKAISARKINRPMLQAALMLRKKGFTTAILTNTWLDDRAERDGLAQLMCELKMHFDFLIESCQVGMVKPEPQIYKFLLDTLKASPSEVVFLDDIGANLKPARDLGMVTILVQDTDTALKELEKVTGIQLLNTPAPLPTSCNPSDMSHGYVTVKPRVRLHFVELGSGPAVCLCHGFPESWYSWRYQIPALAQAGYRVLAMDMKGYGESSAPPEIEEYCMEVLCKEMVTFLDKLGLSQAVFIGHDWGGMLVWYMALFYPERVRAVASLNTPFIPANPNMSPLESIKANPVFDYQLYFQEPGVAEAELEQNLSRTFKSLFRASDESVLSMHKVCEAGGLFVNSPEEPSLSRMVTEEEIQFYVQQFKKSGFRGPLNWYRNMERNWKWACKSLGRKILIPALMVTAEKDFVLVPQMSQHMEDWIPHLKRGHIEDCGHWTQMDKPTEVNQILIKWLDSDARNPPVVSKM
sEH inh – soluble epoxide hydrolase inhibitors, primary screen, biochemical, human sEH; inhibition, % at 2 µM; AID 707, 2007; recombinant human sEH enzymatic activity assay; Bifunctional epoxide hydrolase 2 (Homo sapiens), P34913; 91,000 tested, 0.34% active; in the data active = inhibition above about 80%
CYP2C9 inhib – blockers of cytochrome P450 2C9 activity – biochemical, luminescence, ADME assay, primary screen | P11712 | CYP2C9 Supersomes, luciferin-H conversion | inhibition, % at 5 µM | 96,000 tested, 20% active;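 active = blocking of liver enzyme CYP2C9 beyond about 50% at 5 µM, limit read from the data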
* hit, by the source's call; . = no result given. Rows were chosen to be rich in hits. Some 27% of all compounds tested hit in one or more screens of this group.

SMILES	CYP2C9 act	CYP2C19 inhib	CYP2C19 act	sEH act	sEH inh	CYP2C9 inhib
COc1ccccc1N1CCN(C(=O)C(C)N(c2ccccc2)S(C)(=O)=O)CC1 (centres undefined)	0.9	0	1	-4	2	8
Fc1ccccc1COc1ccc(/C=N/n2cnnc2)cc1	0.1	97*	0	9	-8	95*
N#Cc1cn(CC(=O)O)c2ccccc12	1	-11	1.1	8	-7	-4
COC(=O)CC1NCCNC1=O (centres undefined)	1.2	-3	1	2	-2	-19
Cc1cccc(CC(=O)OCn2nnc3ccccc3c2=O)c1	1.1	33	0.7	.	.	-10
CCn1c(SCC(=O)Nc2nc3ccccc3s2)nnc1-c1ccc(OC)cc1	1	-5	1	-4	7	3
CC(C)(C)C(=O)CSc1nc2ncc(Br)cc2[nH]1	0.5	91*	0.1	-12	12	46
C1CNCCOCCNCCN1	1	-2	1	-2	2	-4
Cc1ccc2sc(NC(=O)CSc3nc(C)cc(C)c3C#N)nc2c1	0.3	68*	0.3	11	-8	68*
CCOc1ccc(-c2nnc3sc(COc4ccccc4)nn23)cc1	1.1	17	0.8	.	.	-10
CC(C)(C)C(=O)NC1(C(F)(F)F)C(=O)Nc2c1c(=O)[nH]c(=O)n2Cc1ccco1 (centres undefined)	1	-8	1.1	.	.	-2
O=C(CSc1ccccc1)Nc1cccc(NC(=O)c2ccco2)c1	0.6	36	0.6	7	-3	44
Cn1c(=O)[nH]c(=O)c2c1nc(NC1CCCCC1)n2CC(=O)NC1CCCCC1	1	-1	1	0	2	-2
CCSc1ncc(C#N)c(N)n1	0.9	3	1	6	-8	11
CCn1cc([N+](=O)[O-])c(C(=O)N2CCCC2)n1	0.6	56*	0.4	9	-5	41
O=C(c1ccc(N2CN(C(=O)c3ccco3)c3nc4ccccc4nc32)cc1)N1CCOCC1	0.9	14	0.9	9	-10	5
COC(=O)c1ccc(NC(=O)c2ccccc2NS(C)(=O)=O)cc1	0.3	23	0.8	-4	6	66*
Cc1ccccc1C(=O)NC(=S)Nc1ccc(S(=O)(=O)N(C)c2ccccc2)cc1	0.2	87*	0.1	0	2	82*
O=C(Nc1nc(-c2cccs2)cs1)c1ccc(S(=O)(=O)N2CCCCC2)cc1	0.4	39	0.6	2	-4	60*
c1ccc2[nH]c(CSc3nc4ccccc4o3)nc2c1	0.3	100*	0	.	.	70*
CCN(Cc1ccccc1)C(c1cccc(C#N)c1)c1nnnn1C(C)(C)C (centres undefined)	0.1	72*	0.3	-13	14	91*
CCOC(=O)/C(C#N)=C1/SC(C)C(=O)N1c1ccc(Br)cc1 (centres undefined)	0.3	95*	0	6	-6	72*
COc1ccc(-n2c(SCC(=O)Nc3cc(C)on3)nc3ccc(O)cc3c2=O)cc1OC	0.7	11	0.9	11	-11	30
N#C/C(=C\c1ccc(Cl)cc1Cl)c1n[nH]c(Cn2cncn2)n1	0.2	61*	0.4	17	-15	78*
CCC1(CC)C(=O)N(C)C(=O)NC1=NCc1ccccc1	0.9	12	0.9	6	-4	15
SMILES	CYP2C9 act	CYP2C19 inhib	CYP2C19 act	sEH act	sEH inh	CYP2C9 inhib
COc1ccnc(NCc2cccnc2)c1C#N	0.9	13	0.9	7	-8	5
CCC(=O)N1CCc2cc(S(=O)(=O)NCCC(=O)NC3CCCc4ccccc43)ccc21 (centres undefined)	1.2	-2	1	.	.	-24
CCOCc1cnc(C)nc1NCC(=O)c1c(C)[nH]c2ccc(OC)cc12	1	2	1	14	-15	-1
COCCN(C(=O)CSc1nnc(Nc2ccccc2F)s1)c1c(N)n(Cc2ccccc2)c(=O)[nH]c1=O	0.4	32	0.7	-5	6	62*
COc1cc(/C=C2/C(=N)N3OC(C)=CC3=NC2=O)ccc1OCCOc1ccc(C)cc1	0.9	10	0.9	-13	13	13
Cc1cc(C)c2c(n1)sc1c(=O)n(Cc3ccccc3Cl)nnc12	0.8	31	0.7	4	-3	20
CCn1c(=NC(=O)c2ccc(S(=O)(=O)N3CCOCC3)cc2)sc2cccc(OC)c21	1.1	12	0.9	14	-12	-8
CC(C)OC(=O)CN1CCN(S(=O)(=O)c2cc(Cl)ccc2Cl)CC1	2.1*	83*	0.2	.	.	-114
CC(Oc1ccc(Cl)cc1Cl)C(=O)NC1CCSC1=O (centres undefined)	0.6	93*	0.1	10	-13	41
CCN(CCCNC(=O)c1[nH]c(C)c(C(C)=O)c1C)c1ccccc1	0.7	46	0.5	.	.	31
CCOc1ccc(NC2c3ccccc3C(=O)N2Cc2ccco2)cc1 (centres undefined)	0.3	23	0.8	17	-18	74*
COc1ccc(OC)c2[nH]c(=O)c(CCNC(=O)C3CCCCC3)cc12	2.4*	31	0.7	23	-21	-144
COc1cccc(CNC(=O)CCS(=O)(=O)c2cccs2)c1	0.8	53*	0.5	-40	42	17
O=C(CSc1nccn1Cc1ccccc1)Nc1nccs1	0.6	35	0.7	-6	11	41
COc1ccc(C(=O)Nc2ccncc2)cc1OC	0.5	57*	0.4	.	.	48
O=[N+]([O-])c1ccc(Sc2n[nH]c(-c3ccc(Cl)cc3Cl)n2)nc1	0.9	14	0.9	0	-2	9
N#Cc1ccc(COc2ccc(CCO)cc2-n2nc3ccccc3n2)cc1	0.1	53*	0.5	-8	8	89*
COc1cc(S(=O)(=O)n2ccc(C)n2)c(OC)cc1Cl	1	67*	0.3	-8	9	0
CCC(=O)OC1c2ccccc2C(=O)N1Cc1ccccc1 (centres undefined)	0.9	62*	0.4	-7	8	14
Cc1cccc(OCCSCc2nc3ccccc3[nH]2)c1	0.4	72*	0.3	-4	5	61*
CCOC(=O)C(C)Sc1nnc(-c2ccccc2O)n1-c1ccc(C)cc1 (centres undefined)	0.7	48	0.5	-6	7	26
Cc1ccc(NC(=S)NCC2CCCO2)cc1 (centres undefined)	1.1	23	0.8	-25	21	-14
